# High-throughput results from PubChem.
# Rows were chosen to be rich in hits. Some 4.2% of all compounds tested hit in one or more screens of this group.
# uPA surface inh = blocks generation of uPA at the cell surface; cell surface uPA generation assay, qHTS; Potency, µM (series often up to 38.3 µM), without a hit: at the top dose activity change, negative = inhibition, most hits filed as inhibitors; 330,000 compounds, 0.31% hits; AID 540303; active = well fitted inhibition curve with a large enough effect; inconclusive = small, poorly fitted or top-dose-only effect; inactive = no such curve, though single readings can be large or run the other way; tested in mouse RAW 264.7 cells; also: potency is read from the fitted curve at half-maximal effect; % is scaled to controls: 0 for no effect and ±100 for the full control effect; nearly all actives have a fitted effect of over 55% in size
# Sfp inh = inhibitors of Bacillus subtilis Sfp phosphopantetheinyl transferase | 310,000 compounds, 3.5% hits | Biochemical Sfp PPTase activity, qHTS | AID 1490 | Q9F4F7 | Potency, µM, without a hit: largest response in the series, negative = inhibition, hits mostly inhibitors;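 also: the enzyme is Sfp with the accession as filed and its product quenches rhodamine fluorescence; potency is read from the fitted curve at half-maximal effect; 0% = enzyme reaction without inhibitor and -100% = no enzyme wells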
#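 Sfp 15 nM + cpd, 15 min RT; start w/ rhodamine-CoA 5 uM, BHQ-2-YbbR 12.5 uM (final); 50 mM Hepes pH 7.6, 10 mM MgCl2, 0.01% NP-40, 0.01% BSA; read 525/598 nm at 0 and 30 min.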
# ClpP mod = qHTS Assay for Activators of ClpP; Potency, µM (titrated, usually from 57.5 µM), for inactives: at the top dose activity change, negative = active; purified B. subtilis ClpP, FRET peptide cleavage, 20 min; ATP-dependent Clp protease proteolytic subunit (Bacillus subtilis (strain 168)), P80244; AID 651965, 2013; 340,000 compounds, 1.9% hits; active = well fitted falling curve with a large enough effect; inconclusive = small, poorly fitted or top-dose-only effect; inactive = no such curve, though single readings can be large or run the other way; also: potency is read from the fitted curve at half-maximal effect; the source files actives as falling curves though it sought activators and does not explain the sign; nearly all actives have a fitted effect of over 65% in size
# Target sequence (P80244 whole entry, looked up): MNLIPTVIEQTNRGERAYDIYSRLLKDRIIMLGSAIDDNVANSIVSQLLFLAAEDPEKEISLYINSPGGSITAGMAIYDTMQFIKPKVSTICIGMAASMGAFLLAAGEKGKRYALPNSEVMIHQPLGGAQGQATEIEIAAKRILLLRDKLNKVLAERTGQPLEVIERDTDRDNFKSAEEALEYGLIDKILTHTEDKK
#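 Purified B. subtilis ClpP, 10 microg/mL final in Tris/HCl pH8 with KCl, BSA, glycerol and Tween-20, cleaved an Abz/nitrotyrosine-quenched decapeptide. Fluorescence (ex 320, em 430) was read at 0 and 20 min at room temperature. Delta was normalized to 5.8 microM ADEP and DMSO/no-enzyme controls.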
# TCR activator = T cell receptor activation. primary human leukocytes, anti-CD3, IL-2 HTRF, 48 h. Potency, µM (doses to about 9.22 µM), inactives show at the highest dose activation of IL-2 secretion, hits mostly activators. 330,000 tested, under 10 active; also: % of control where 0% means no effect
#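 Compounds are tested in HTS on primary human leukocytes co-incubated with a-CD3 beads for 48 hr. IL-2 output is measured by time-resolved FRET.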
# The depositor's hits bear a star; u = inconclusive; x = not tested or not shown; [ ] = remark or other dose. Unless noted, calls follow the shape of the dose curve; as a rule, active = well fitted curve in the direction sought with a large enough effect; inconclusive = small, poorly fitted or top-dose-only effect, or another doubt; inactive = no such curve, though single readings can be large; an effect the other way counts as inactive or inconclusive.
SMILES,uPA surface inh,Sfp inh,ClpP mod,TCR activator
CCN(CC)C(=O)c1ccccc1NC(=O)CN1C(=O)c2ccccc2S1(=O)=O,2.5%,7.0%,x,8.1%
CCNC(=O)COC(=O)c1cc(-c2ccco2)nc2ccccc12,-0.9%,15.8µM*,3.7%,0.3%
CCCCNC(=S)N(Cc1c(C)noc1C)c1ccccc1,3.5%,7.9%,3.98µM*,-1.0%[46.1 µM]
CC(=O)Oc1cc(C(=O)OCC(=O)NC23CC4CC(CC(C4)C2)C3)cc(OC(C)=O)c1OC(C)=O,10µM*,x,-6.5%,-0.2%
Cc1nn(-c2ccccc2)cc1C(c1c(N)[nH]c(=S)[nH]c1=O)c1c(N)[nH]c(=S)[nH]c1=O,3.7%,22.4µM*,x,-0.1%
O=C1c2ccccc2C(=O)N1OS(=O)(=O)c1ccccc1,x,10µM*,x,4.3%[46.1 µM]
CCCn1c(N)c(C(=S)NC(=O)C2CC2)c(=O)n(C)c1=O,4.0%,50.1µM*,-4.0%,-3.8%[46.1 µM]
O=C(OCCn1cncn1)c1cc2ccccc2oc1=O,2.0%,6.7%,28.2µM*,-3.5%
Clc1ccc(OCCCc2nc(-c3cccnc3)no2)c(Cl)c1,x,31.6µM*,-2.3%,-3.6%
O=C(Cn1c(=O)n(Cc2ccco2)c(=O)c2c3c(sc21)CCCCC3)Nc1ccccc1,-8.4%,-103.3%,-17.8%,x
Cc1cc2nc(-c3ccc(SCc4ccc(C(=O)O)cc4)nc3)[nH]c2cc1C,-6.2%,22.4µM*,x,6.1%
CC(NC(=O)C(=O)NCCN1CCN(C(=O)c2ccc([N+](=O)[O-])cc2)CC1)c1ccccc1 (centres undefined),3.7%,10.4%,x,4.0%
CCNC(=S)NS(=O)(=O)c1ccc(Cl)cc1,-2.7%,-6.5%,1.3%,5.7%
CC(C)(C)c1ccc(CSc2nnc(-c3ccccc3NC(=O)c3ccccc3)o2)cc1,1.3%,-11.6%,28.2µM*,-1.5%[46.1 µM]
Cc1ccc(NC(=O)CSCC(=O)Nc2ncc3c(n2)CC(c2ccco2)CC3=O)cc1 (centres undefined),x,14.1µM*,-2.4%,-1.0%
Cc1cccc(C(=O)N=c2c(C#N)cc3c(=O)n4cccc(C)c4nc3n2Cc2ccco2)c1,-5.1%,28.2µM*,4.3%,-17.5%
O=C(O)c1ccccc1CSc1nnc2c(n1)[nH]c1ccccc12,1.8%,56.2µM*,x,0.6%
O=c1c(-c2ccc(Cl)cc2)nc2cnc(N3CCNCC3)nc2n1Cc1cccs1,x,28.2µM*,x,x
CCOC(=O)c1cccc(NC(=O)CCS(=O)(=O)c2ccc3c(c2)CC(=O)N3C)c1,x,x,-1.0%,x
Cn1ccc(C(=O)NC(=S)N2CCSCC2)n1,-0.1%,44.7µM*,x,4.3%
CCC(=O)N1c2ccccc2CC1C(=O)NCc1cccc(OC)c1OC (centres undefined),x,x,0.3%,x
COc1cc(OC)c2c(-c3ccccc3)cc(=O)oc2c1C(CCN1CCCC(C)C1)c1ccc2c(c1)OCO2 (centres undefined),u,u,-2.8%,-2.6%
CCc1ccc(C2C(C#N)=C(N)SC(N)=C2C#N)s1,17.6%,-9.9%,-4.2%,-6.4%
Cc1cc(C)c(S(=O)(=O)Nc2cc(-c3cn4ccccc4n3)ccc2C)cc1C,x,x,4.6%,x
CCOC(=O)c1cc2c(=O)n3cccc(C)c3nc2n(Cc2ccco2)c1=NC(=O)c1cccnc1,-3.9%,25.1µM*,14.1µM*,1.1%
SMILES,uPA surface inh,Sfp inh,ClpP mod,TCR activator
COc1cccc(CNC(=O)CCCN2C(=O)CSc3c2c(C)nn3-c2ccccc2)c1,x,x,0.1%,x
S=C(NCC1CCCO1)N1CCN(c2ccccc2)CC1 (centres undefined),0.2%,-6.4%,x,-1.6%
N#CCCN(C(=O)COC(=O)c1ccc(Cl)nc1)c1ccc2c(c1)OCCO2,x,x,1.6%,x
O=C(CCC1CCCCC1)Nc1nncs1,2.6%,12.7%,-1.4%,x
COc1cc(/C=N/NC(=O)c2ccccn2)cc2c1OCO2,-3.8%,50.1µM*,x,0.9%[46.1 µM]
CCC(=O)Nc1nnc(-c2ccncc2)s1,x,21.4%,15.8µM*,-2.5%
Fc1ccc(-c2nc3nc4ccccc4nc3n2Cc2ccco2)cc1,-1.3%,17.8µM*,-6.2%,3.2%
CCC(CC)C(=O)N(C)c1c(C)nc2c(OCc3ccc(C#N)cc3)cccn12,x,x,-0.9%,x
CC(C)CCNC(=O)[C@@H](c1ccccc1)N1Cc2ccccc2C1=O,x,x,-3.5%,x
Nc1nc(-c2ccco2)cs1,6.5%,50.1µM*,1.0%,4.3%
CCOC(=O)c1cc2c(=O)n3ccccc3nc2n(Cc2ccco2)c1=NC(=O)c1cccnc1,0.0%,35.5µM*,3.16µM*,-1.8%
Cc1cc(C)c2c(c1)C1C=CCC1C(c1ccc(S(=O)(=O)N3CCOCC3)cc1)N2 (centres undefined),-6.5%,39.8µM*,1.2%,x
O=C(COC(=O)c1ccc2ccccc2n1)NCc1ccccc1,-13.0%,-3.5%,-0.5%,-5.2%
Cc1ccccc1N1CCN(C(=O)c2ccccc2NC(=O)/C=C\C(=O)O)CC1,-0.4%,-7.6%,-11.0%,-10.4%
Cc1ccc(C(=O)NC(=S)Nc2cccc3c(C)cc(C)nc23)cc1,3.1%,-6.5%,1.8%,3.4%
O=C(Cn1c(=O)sc2ccccc21)Nc1ccc(O)cc1,-0.1%,79.4µM*,x,1.6%
COc1cc(C(=S)N2CCOCC2)ccc1OC(=O)c1ccccc1C,16.4%,-14.5%,-2.1%,-5.1%
COc1cc(C(=O)NCCOc2ccccc2)cc(OC)c1OC,8.6%,20.2%,-7.3%,-5.1%
CC(C)[C@H](NC(=O)c1ccccc1F)C(=O)OCCN1C(=O)c2ccccc2C1=O,2.8%,x,-1.9%,-1.1%
COC(=O)[C@H](CC(C)C)NS(=O)(=O)NC(=O)OC(C)(C)C,x,x,-2.0%,x
CCOc1ccc(C2C(C#N)=C(N)SC(N)=C2C#N)cc1OC,x,50.1µM*,x,x
Cc1nc2ccc(C(=O)N(C)Cc3ccco3)cn2c1N(C)CC1CCCCC1,x,x,-0.9%,x
Cc1ccc(NC(=S)NCC23C=CC(O2)C2C(=O)N(c4ccc(C)cc4)C(=O)C23)cc1 (centres undefined),-4.9%,35.5µM*,1.5%,-3.0%[46.1 µM]
CCCCC#Cc1ccccc1CC(=O)Nc1ccccc1,12.0%,13.5%,1.9%,3.7%
COc1ccc(C)cc1NC(=O)CSc1nnc(COc2ccccc2)n1Cc1ccco1,-5.5%,79.4µM*,-0.5%,1.6%
SMILES,uPA surface inh,Sfp inh,ClpP mod,TCR activator
CNc1oc(-c2ccco2)nc1C#N,-1.7%,7.1%,u,-11.7%
Cc1nnc(NC(=O)c2oc3ccccc3c2C)s1,-10.5%,2.0%,-1.5%,-2.5%
CC1Sc2ccc(C(=O)Nc3ccccc3OC(F)F)cc2NC1=O (centres undefined),11.4%,x,-2.0%,1.2%
COc1ccc(C(=O)NC(=S)Nc2ccc([N+](=O)[O-])cc2C)cc1OC,x,56.2µM*,1.6%,-5.0%
Cc1ccc(C(=O)Nc2nc(-c3ccccn3)cs2)s1,4.47µM*,x,-2.8%,6.5%
CC(C)COc1ccc(C(=O)Nc2ccc(SC(F)F)cc2)cc1,-10.7%,10.0%,-5.1%,0.1%[46.1 µM]
Nc1ncnc2c1ncn2[C@@H]1O[C@H](COP(=O)(O)CP(=O)(O)OP(=O)(O)O)[C@@H](O)[C@H]1O,x,56.2µM*,x,x
